Source: PubChem BioAssay
Activity calls are given as the source filed them.

Tests used:
[1] = adipocyte viability effects, profiling panel, cell-based, 3T3-L1 adipocytes, calcein-AM fluorescence, 48 h, basal (AID 1163); details: 3T3-L1 adipocytes viability, higher = more signal
[2] = HepG2 cell viability effects, profiling panel, calcein-AM fluorescence, 48 h, basal (AID 1164); details: higher = more signal
[3] = MM1S cell viability effects, profiling panel, calcein-AM fluorescence, 48 h, basal (AID 1165); details: higher = more signal;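 further: viability of MM1S multiple myeloma cells under basal unstimulated conditions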
[4] = basal RPMI8226 viability, no added stimulus, profiling panel, cell-based, calcein-AM fluorescence, 48 h, PK04 Diversity Set (AID 1166); details: RPMI8226 myeloma viability, higher = more signal;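 further: cells grown under basal conditions without added stimulus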
[5] = basal HepG2 mitochondrial membrane potential changes, profiling panel, cell-based, JC-1 fluorescence, 24 h, 100 nL compound (AID 1167); details: higher = more signal
[6] = basal 3T3-L1 adipocyte mitochondrial potential changes, profiling panel, cell-based, JC-1 fluorescence, 3T3-L1 adipocytes, 24 h, 100 nL compound (AID 1168); details: JC-1 mitochondrial fluorescence, higher = more signal, called active from +8 up or from −8 down
[7] = basal RPMI8226 mitochondrial membrane potential changes, profiling panel, cell-based, JC-1 fluorescence, 24 h, 100 nL compound (AID 1169); details: RPMI8226 myeloma, JC-1 mitochondrial potential fluorescence, higher = more signal
[8] = basal MM1S mitochondrial membrane potential changes, profiling panel, cell-based, JC-1 fluorescence, 24 h, 100 nL compound (AID 1170); details: higher = more signal
[9] = A549 lung cancer cell viability effects, profiling panel, resazurin fluorescence, 24 h, PK04 Diversity Set (AID 1171); details: higher = more signal, called active from +8 up or from −8 down
[10] = HepG2 liver cancer cell viability effects, profiling panel, resazurin fluorescence, 24 h, PK04 Diversity Set (AID 1172); details: higher = more signal
[11] = basal S. cerevisiae growth modulation, no modifier, primary screen, OD600, strain BY4716, 24 h, basal condition (AID 1173); details: OD600, 24 h, higher = more signal, called active from +8 up or from −8 down
[12] = MM1S myeloma cell viability, profiling panel, resazurin fluorescence, basal, 24 h, PK04 Diversity Set (AID 1174); details: higher = more signal, called active from +8 up or from −8 down;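 further: MM1S multiple myeloma cell line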
[13] = biological target: Dihydroorotate dehydrogenase (quinone), mitochondrial (Plasmodium falciparum (isolate 3D7)) (UniProt Q08210); assay: PfDHODH enzyme inhibitors, primary screen, biochemical, C-terminal His tag, absorbance 600 nm (AID 1175); details: DCIP absorbance 600 nm, higher = more signal, called active from +8 up or from −8 down;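 further: recombinant parasite enzyme with a five histidine tag at its C terminus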
Chain of Dihydroorotate dehydrogenase (quinone), mitochondrial (Plasmodium falciparum (isolate 3D7)) (Q08210 whole entry, looked up): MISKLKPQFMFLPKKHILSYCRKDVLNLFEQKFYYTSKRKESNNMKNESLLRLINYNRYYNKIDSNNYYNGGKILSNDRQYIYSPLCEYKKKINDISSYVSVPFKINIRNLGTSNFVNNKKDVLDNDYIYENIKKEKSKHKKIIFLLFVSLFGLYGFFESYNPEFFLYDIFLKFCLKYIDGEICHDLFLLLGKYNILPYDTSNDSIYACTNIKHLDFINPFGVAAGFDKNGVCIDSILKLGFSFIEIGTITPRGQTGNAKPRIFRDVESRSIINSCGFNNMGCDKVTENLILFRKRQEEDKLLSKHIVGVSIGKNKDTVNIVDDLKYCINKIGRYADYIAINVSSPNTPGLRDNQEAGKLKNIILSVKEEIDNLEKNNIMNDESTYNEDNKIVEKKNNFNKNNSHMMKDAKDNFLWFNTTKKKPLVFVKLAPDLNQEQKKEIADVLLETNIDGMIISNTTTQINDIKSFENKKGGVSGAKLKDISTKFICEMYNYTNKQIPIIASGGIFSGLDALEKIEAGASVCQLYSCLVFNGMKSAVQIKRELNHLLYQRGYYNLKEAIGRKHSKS

[14] = S. cerevisiae RM11-1a growth modifiers, primary screen, strain RM11-1a, OD600, basal, 24 h (AID 1177); details: OD600, 24 h, higher = more signal, called active from +8 up or from −8 down;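 further: cultures grown under basal conditions with no added stressor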
[15] = E. coli acrAB mutant growth effects, primary screen, E. coli filamentation inducers, strain DRC39, OD650, 24 h (AID 1178); details: higher = more signal, called active from +8 up or from −8 down;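 further: growth measured as culture turbidity by optical density at 650 nm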
[16] = E. coli acrAB mutant growth effects, primary screen, E. coli filamentation inducers, strain DRC39, OD650, 48 h (AID 1179);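 further: screen aims at cell division blockers that make cells filament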; details: E. coli DRC39 delta-acrAB growth, higher = more signal, called active from +8 up or from −8 down
[17] = RPMI8226 myeloma cell viability, profiling panel, resazurin fluorescence, basal, 24 h, PK04 Diversity Set (AID 1180); details: higher = more signal;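 further: RPMI8826 multiple myeloma cell line at 5000 cells per well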
[18] = biological target: E3 ubiquitin-protein ligase XIAP (Homo sapiens) (UniProt P98170); assay: XIAP binders, primary screen, biophysical, small-molecule microarray, fluorescence 635 nm (AID 1181); details: small-molecule microarray binding, higher = more signal;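 further: score merges 667 nm emission and signal to noise over triplicate slides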
Chain of E3 ubiquitin-protein ligase XIAP (Homo sapiens) (P98170 whole entry, looked up): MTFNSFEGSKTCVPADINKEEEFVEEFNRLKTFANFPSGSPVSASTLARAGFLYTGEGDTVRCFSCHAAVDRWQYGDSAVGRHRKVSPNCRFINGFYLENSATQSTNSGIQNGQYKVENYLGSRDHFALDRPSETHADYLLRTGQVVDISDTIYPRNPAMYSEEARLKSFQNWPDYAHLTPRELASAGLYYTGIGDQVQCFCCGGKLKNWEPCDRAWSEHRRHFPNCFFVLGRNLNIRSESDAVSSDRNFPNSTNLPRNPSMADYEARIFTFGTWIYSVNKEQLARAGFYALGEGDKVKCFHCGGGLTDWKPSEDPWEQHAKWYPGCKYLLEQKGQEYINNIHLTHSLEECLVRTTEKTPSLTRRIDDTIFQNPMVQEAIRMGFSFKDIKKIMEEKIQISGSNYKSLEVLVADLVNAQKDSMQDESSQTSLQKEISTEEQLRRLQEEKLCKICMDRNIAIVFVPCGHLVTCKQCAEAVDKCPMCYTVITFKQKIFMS

[19] = tested on: XIP peptide (Xip251-270) binding; assay: small-molecule binders of XIP peptide, primary screen, biochemical, small-molecule microarray, fluorescence 635/667 nm, 0.1 µg/mL protein (AID 1182); details: fluorescent protein binding, 635 nm, higher = more signal, called active from +8 up or from −8 down
[20] = tested on: XIP peptide (Xip251-270); assay: small-molecule binders of XIP peptide, primary screen, biochemical, small-molecule microarray, fluorescence 635/667 nm, 0.5 µg/mL protein (AID 1183); details: small-molecule microarray binding, fluorescence 635 nm; higher = more signal

Compound	z-score [1]	z-score [2]	z-score [3]	z-score [4]	z-score [5]	z-score [6]	z-score [7]	z-score [8]	z-score [9]	z-score [10]	z-score [11]	z-score [12]	composite z-score [13]	z-score [14]	z-score [15]	z-score [16]	z-score [17]	composite z-score [18]	composite z-score [19]	composite z-score [20]
CO[C@H]1O[C@H](CO)[C@@H](OC(=O)Nc2ccccc2)[C@H](OC(=O)Nc2ccccc2-c2ccccc2)[C@@H]1OC(=O)Nc1ccccc1-c1ccccc1	0.195	-1.35	-1.09	-1.33	-0.629	2.01 (inactive)	-0.947	0.15	-2.22 (inactive)	-0.342	-0.954 (inactive)	-1.15 (inactive)	-1.33 (inactive)	2.16 (inactive)	-0.233 (inactive)	-0.3 (inactive)	-0.447	-0.0988	1.7 (inactive)	0.868
O=c1n(-c2ccccc2)c(=O)n2n1CC(COc1ccccc1)=C1[C@@H](CCc3ccccc3)OB(O)C[C@@H]12	0.0728	-0.28	-0.0893	-0.364	-0.251	1.31 (inactive)	-0.555	0.615	-0.665 (inactive)	0.312	-2.19 (inactive)	-0.933 (inactive)	0.91 (inactive)	-0.424 (inactive)	2.4 (inactive)	1.4 (inactive)	-0.672	-0.144	1.45 (inactive)	-0.0257
CCCNC(=O)[C@@]1(Sc2ccc(C)cc2)CC(=O)N(Cc2cc(C(F)(F)F)cc(C(F)(F)F)c2)[C@@H]1c1ccc(CO)cc1I	0.66	1.28	-2.53	-1.3	0.848	1.18 (inactive)	-0.649	-1.24	0.0086 (inactive)	1.05	-5.79 (inactive)	-1.68 (inactive)	-0.684 (inactive)	-5 (inactive)	0.961 (inactive)	1.4 (inactive)	-1.55	-0.0925	0.459 (inactive)	0.816
C=CCC(OC(C)=O)[C@@H]1[C@@H](N(Cc2ccc(-c3ccccc3)cc2)C(=O)c2ccc(-c3ccccc3)cc2)c2cc(OCCCO)ccc2N1C(=O)c1ccc(-c2ccccc2)cc1 (stereo not given in full)	0.948	0.623	0.787	0.18	2.74	0.111 (inactive)	-0.176	-0.0803	1.4 (inactive)	1.46	-0.435 (inactive)	1.4 (inactive)	0.169 (inactive)	-0.738 (inactive)	1.34 (inactive)	0.995 (inactive)	0.899	-0.0102	-0.959 (inactive)	-0.58
C=CCC(OC(C)=O)[C@@H]1[C@@H](N(Cc2cc3ccccc3o2)C(=O)c2ccc(-c3ccccc3)cc2)c2cc(OCCCO)ccc2N1C(=O)c1ccc(-c2ccccc2)cc1 (stereo not given in full)	0.893	0.249	0.402	-0.777	3.06	0.604 (inactive)	-0.557	0.511	1.15 (inactive)	0.634	0.18 (inactive)	1.28 (inactive)	0.192 (inactive)	0.975 (inactive)	1.47 (inactive)	1.07 (inactive)	0.996	-0.102	-0.547 (inactive)	-0.599
O=C(O)[C@H]1C[C@H]2C(=O)N[C@@H](Cc3ccccc3)C(=O)N2[C@H]1c1ccc(O)cc1	0.691	-0.142	0.41	0.0405	1.29	-0.176 (inactive)	-0.865	-0.269	0.715 (inactive)	0.833	-0.145 (inactive)	0.635 (inactive)	-0.426 (inactive)	-0.44 (inactive)	0.431 (inactive)	0.361 (inactive)	1.04	0.117	0.3 (inactive)	0.923
COC(=O)C(CC#Cc1ccc2c(c1)[C@]1(C(=O)N2)[C@H](c2ccccc2OCCO)N2[C@H](c3ccccc3)[C@H](c3ccccc3)OC(=O)[C@H]2[C@@H]1C(=O)N1CCCCCCC1)C(=O)OC	1.89	-0.0172	0.578	-0.576	0.87	-0.239 (inactive)	-0.395	-1.32	1.9 (inactive)	0.0437	1.31 (inactive)	1.19 (inactive)	-2.8 (inactive)	1.23 (inactive)	0.723 (inactive)	-0.34 (inactive)	1.17	1.72	6.51 (inactive)	0.937
COc1ccc([Si](C)(C)[C@H]2[C@H](CC(=O)N3Cc4ccccc4C[C@H]3CO)O[C@@]3(C(=O)N(Cc4cccc(N5C(=O)COc6ccccc65)c4)c4ccccc43)[C@@H]2C)cc1	1.8	-0.0432	-0.227	-1.19	2.09	0.335 (inactive)	-1.15	0.424	-0.987 (inactive)	-0.593	-0.855 (inactive)	-1.11 (inactive)	-0.0999 (inactive)	2.03 (inactive)	1.48 (inactive)	-0.185 (inactive)	-0.668	-0.163	1.83 (inactive)	0.618
O=C1c2ccccc2[C@](Cc2ccccc2I)(C(=O)O)[C@H](c2ccc(CO)cc2)N1Cc1ccccc1Cl	1	-0.504	-0.089	-1.18	-0.172	0.571 (inactive)	-0.565	0.295	0.177 (inactive)	0.722	-2.78 (inactive)	1.34 (inactive)	-0.812 (inactive)	-1.29 (inactive)	-0.0031 (inactive)	-0.11 (inactive)	0.601	-0.148	0.8 (inactive)	0.507
